Data published in PubChem BioAssay.
Activity calls are given as the source filed them.

Tests used:
[1] = compound effects on lung adenocarcinoma cell viability – A549, calcein-AM fluorescence, 48 h, basal, profiling panel (AID 1162); conditions: higher = more signal
[2] = compound effects on differentiated 3T3-L1 adipocyte viability – cell-based, 3T3-L1 adipocytes, calcein-AM fluorescence, 48 h, basal, profiling panel (AID 1163); conditions: 3T3-L1 adipocytes viability, higher = more signal
[3] = compound effects on hepatocellular carcinoma cell viability – HepG2, calcein-AM fluorescence, 48 h, basal, profiling panel (AID 1164); conditions: higher = more signal
[4] = compound effects on multiple myeloma cell viability – MM1S, calcein-AM fluorescence, 48 h, basal, profiling panel (AID 1165); conditions: higher = more signal
[5] = calcein-AM signal in unstimulated myeloma cells – cell-based, calcein-AM fluorescence, 48 h, PK04 Diversity Set, profiling panel (AID 1166); conditions: RPMI8226 myeloma viability, higher = more signal;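 further: cells grown under basal conditions without added stimulus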
[6] = JC-1 mitochondrial signal, unstimulated HepG2 cells – cell-based, JC-1 fluorescence, 24 h, 100 nL compound, profiling panel (AID 1167); conditions: HepG2 mitochondrial potential, higher = more signal
[7] = JC-1 mitochondrial signal, unstimulated adipocytes – cell-based, JC-1 fluorescence, 3T3-L1 adipocytes, 24 h, 100 nL compound, profiling panel (AID 1168); conditions: JC-1 mitochondrial fluorescence, higher = more signal, called active from +8 up or from −8 down
[8] = JC-1 mitochondrial signal, unstimulated myeloma cells – cell-based, JC-1 fluorescence, RPMI8226, 24 h, 100 nL compound, profiling panel (AID 1169); conditions: JC-1 mitochondrial potential fluorescence, higher = more signal
[9] = JC-1 mitochondrial signal, unstimulated MM1S myeloma – cell-based, JC-1 fluorescence, 24 h, 100 nL compound, profiling panel (AID 1170); conditions: MM1S mitochondrial potential, higher = more signal
[10] = resazurin metabolic signal in A549 cells – cell-based, resazurin fluorescence, 24 h, PK04 Diversity Set, profiling panel (AID 1171); conditions: A549 viability, higher = more signal, called active from +8 up or from −8 down
Further: test concentration not given here.

Compound	z-score [1]	z-score [2]	z-score [3]	z-score [4]	z-score [5]	z-score [6]	z-score [7]	z-score [8]	z-score [9]	z-score [10]
[N-]=[N+]=NCc1ccccc1C[C@]1(C(N)=O)N=C(c2ccc(OCCCO)cc2)O[C@H]1c1ccccc1	-0.277	-0.0112	-0.284	-2.25	-1.04	-0.417	0.587 (inactive)	-0.715	-0.464	0.004 (inactive)
O=C1O[C@H](c2ccccc2)[C@H](c2ccccc2)N2[C@H]1[C@@H](C(=O)N1CCN(c3ncccn3)CC1)[C@]1(C(=O)Nc3ccc(C#CC4(O)CCCCCC4)cc31)[C@H]2c1ccc(OCCO)cc1	0.282	1.11	0.473	-0.699	0.148	-1.73	-0.309 (inactive)	-0.618	-0.87	0.746 (inactive)
COCCCNC(=O)[C@]1(CCS(=O)(=O)c2ccccc2)N=C(c2ccc(OCCCO)cc2)O[C@@H]1c1ccccc1CN=[N+]=[N-]	1.61	0.652	1.15	0.114	0.0901	0.542	0.482 (inactive)	-0.393	-1.34	-0.97 (inactive)
O=C1NC(=O)C2C1C=CC(C(O)c1c(F)cccc1Cl)N2Nc1ccc(Cl)cc1Cl (stereo not given)	-2.11	0.0772	-2.82	-3.64	-1.39	-3.44	-0.775 (inactive)	-1.06	-1.46	-2.22 (inactive)
C=CCOC(=O)[C@H]1[C@@H]2C(=O)O[C@@H](c3ccccc3)[C@@H](c3ccccc3)N2[C@@H](c2ccc(OCCOC(=O)[C@@H]3C[C@@H]4C(=O)N[C@@H](CCCCNC(C)=O)C(=O)N4[C@@H]3c3ccc(O)cc3)cc2)[C@]12C(=O)Nc1ccc(I)cc12	-0.34	0.522	-0.786	-1.6	-0.957	-1.03	2.24 (inactive)	-0.744	-0.888	-0.389 (inactive)
COC(=O)c1c(CC[C@@H](CO)NC(=O)N2CCC[C@H]2Cn2cc(Cc3ccccc3)nn2)oc(C(C)=O)c1C(=O)OC	-0.105	-0.25	-0.904	0.823	-1.41	-0.123	-0.0157 (inactive)	0.127	-0.236	0.435 (inactive)
O=C1C[C@@](C(=O)NCCN2CCOCC2)(c2ccc([N+](=O)[O-])cc2)[C@@H](c2ccc(CO)cc2I)N1C1CCCCC1	0.465	0.267	-0.696	-1.55	-0.764	2.87	0.264 (inactive)	-0.444	0.267	2.01 (inactive)
CC=CC(O)C1C=CC2C(=O)N(c3ccccc3)C(=O)C2N1Nc1ccccc1F (stereo not given)	-1.68	-0.161	-0.182	0.807	-1.85	-0.866	-0.961 (inactive)	0.367	-0.254	-0.548 (inactive)
COCCOC(=O)N1C(=O)[C@@]2(c3cc(C#Cc4ccc(OC)cc4)ccc31)[C@H](C(=O)Nc1nc3ccccc3s1)[C@H]1C(=O)O[C@H](c3ccccc3)[C@H](c3ccccc3)N1[C@@H]2c1ccc(O)cc1	0.373	1.31	-0.375	-1.18	-1	-2.78	1.1 (inactive)	-0.544	-0.766	0.0344 (inactive)
O=C1O[C@H](c2ccccc2)[C@H](c2ccccc2)N2[C@H]1[C@@H](C(=O)O)[C@]1(C(=O)Nc3ccc(C#CC4=CCCCC4)cc31)[C@H]2c1ccc(O)cc1	0.576	-0.029	0.85	-3.14	-2.25	-3.42	0.0262 (inactive)	-1.03	-0.657	0.391 (inactive)
COC(=O)Cn1c(C(=O)N(C)C)cc2c1C[C@H]1CN(C(=O)c3ccccc3)[C@@](Cc3ccc(F)cc3)(C(=O)OC)[C@@H]21	-0.0599	-1.23	0.0845	-1.38	-1.58	0.0394	-0.53 (inactive)	0.446	-0.148	-0.421 (inactive)
COCCOC(=O)N1C(=O)[C@@]2(c3cc(C#Cc4ccc(OC)cc4)ccc31)[C@H](c1ccccc1OCCO)N1[C@H](c3ccccc3)[C@H](c3ccccc3)OC(=O)[C@H]1[C@@H]2C(=O)N1CCCCCCC1	0.161	1.62	1.19	-0.248	-0.584	0.591	3.46 (inactive)	-0.686	-1.16	0.375 (inactive)
O=C1C2C=CC(C(O)c3ccccc3)N(Nc3ccccc3F)C2C(=O)N1c1ccccc1 (stereo not given)	-0.826	-0.717	0.925	-1.06	0.379	0.12	-0.0776 (inactive)	-1.04	-1.29	-0.412 (inactive)
CCCCCCc1nc(C2CC2)cc2c1[Si](C(C)C)(C(C)C)O[C@H]2c1ccccc1	-0.036	-0.177	-0.106	-0.892	-0.517	-1.09	-0.731 (inactive)	0.573	0.0835	0.254 (inactive)
COCCOC(=O)N1C(=O)[C@@]2(c3cc(C#CCCO)ccc31)[C@H](C(=O)Nc1nc3ccccc3s1)[C@H]1C(=O)O[C@H](c3ccccc3)[C@H](c3ccccc3)N1[C@@H]2c1ccccc1OCCO	-0.216	0.121	-1.1	-0.965	-0.333	-3.13	-0.372 (inactive)	-0.183	-0.744	0.513 (inactive)
C=CC[C@@]1(C(=O)N2CCOCC2)N=C(c2ccc(OCCCO)cc2)O[C@@H]1c1ccccc1CN=[N+]=[N-]	1.42	0.563	1.09	-0.909	-0.697	1.97	-0.212 (inactive)	-0.838	-0.845	0.278 (inactive)
Cc1ccc(S[C@]2(C(=O)O)CC(=O)N(Cc3ccccc3Cl)[C@@H]2c2ccc(CO)cc2I)cc1	-0.794	-0.551	-0.828	-2.94	-2.92	-0.508	-1.14 (inactive)	-0.615	-0.589	0.459 (inactive)
C[C@@H]1ON(c2ccc(C(=O)OC(C)(C)C)cc2)[C@H](c2ccc(O)cc2)[C@H]1C(=O)N1C(=O)OC[C@H]1Cc1ccccc1	-1.68	0.82	-4.85	-3.31	-4.04	-3.38	-0.493 (inactive)	-0.877	-2.81	-1.31 (inactive)
COC(=O)C(CC#Cc1ccc2c(c1)[C@]1(C(=O)N2)[C@H](c2ccccc2OCCO)N2[C@H](c3ccccc3)[C@H](c3ccccc3)OC(=O)[C@H]2[C@@H]1C(=O)NC[C@H](O)c1ccccc1)C(=O)OC	1.24	-0.625	0.876	-3.38	-4.55	-1.12	1.01 (inactive)	-1.11	-2.27	0.107 (inactive)
CC(=O)NCCCC[C@@H]1NC(=O)[C@@H]2C[C@H](C(=O)NCCCC[N+](C)(C)C)[C@H](c3ccc(O)cc3)N2C1=O	-0.431	0.994	-1.29	-0.606	0.274	-1.42	-0.152 (inactive)	-0.547	-0.0697	-1.04 (inactive)
COC(=O)c1nc2oc1CC[C@@H](CO)NC(=O)N(C)Cc1cnnn1C[C@H](Cc1ccccc1)NC2=O	0.0656	-0.65	0.537	1.01	0.529	0.912	1.25 (inactive)	-0.912	-0.511	0.634 (inactive)
